From PubChem BioAssay (Tox21) come the findings set out here.

Where “and” joins values, the source holds several entries; their conditions need not be identical. Equal entries are not always repeated. Records with an inconclusive call do not appear. Unmarked numbers belong to inactive results. Calls of active or inactive are those of the source. Unless noted, calls come from the whole dose curve; as a rule, active = well fitted activation curve with a large enough effect in the repeat runs; inconclusive = weak or mixed curves, or effect the other way; inactive = no such curve, though single readings can be large or run the other way.
% is set by controls: 0 for no effect and ±100 for the full control effect.

The nature of the first test: qHTS assay to identify small molecule antagonists of the estrogen related receptor signaling pathway with the pleiotropic PPARgamma coactivator (PGC) from Tox21 10K library - cell viability counter screen (AID 1224840; active = well fitted cell-killing curve with a large enough effect in the repeat runs, not every such curve was filed as active; note: nearly all actives have a fitted effect of over 40% in size; note: potency is the fitted concentration of half-maximal effect). As to conditions: PGC/ERR reporter cells viability, CellTiter-Fluor, 17.5 h; series mostly up to 92.4 µM; viability change, negative = cytotoxic: at the top concentration. The procedure, abridged: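 Viability counter screen, PGC/ERR cells: 17.5 h compound exposure at 37 C, CellTiter-Fluor fluorescence endpoint.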
Take `C[n+]1ccn(Cc2ccccc2)c1`: the “viability change, negative = cytotoxic” value is 4.8%.

Take `O=C(Nc1cccc(C(F)(F)F)c1)c1cc(Br)cc(Br)c1O`: the Potency was 6.86 µM (active).

With `CCCCCCCCCCCCCCCC[N+](C)(C)CCN(Cc1ccc(OC)cc1)c1ncccn1`, the “viability change, negative = cytotoxic” value is -23.9% [at 42.5 µM].

Turning to `CNc1ccc(O)cc1`, the Potency was 48.5 µM (active).

Regarding `COc1cc(-c2nc(NC(=O)c3cc4cc(C)cc(C)c4n3CC(=O)O)sc2CCC2CCCCC2)c(OC)cc1Cl`, the Potency was 39.7 µM (active).

For the compound `Oc1ccc(N=Nc2ccccc2)cc1`, the Potency was 27.7 µM (active).

Regarding `NC(=O)C1(N2CCCCC2)CCN(CCCN2c3ccccc3CCc3ccc(Cl)cc32)CC1`, the Potency was 26.6 µM (active).

In the case of `CCCCc1oc2ccc(NS(C)(=O)=O)cc2c1C(=O)c1ccc(OCCCN(CCCC)CCCC)cc1`, the Potency was 18.8 µM (active).

As for `Clc1ccccc1C(c1ccccc1)(c1ccccc1)n1ccnc1`, the Potency is 17.2 µM (active).

With `CC(C)(C)CC(C)(C)c1ccc(O)c(Cc2ccc(Cl)cc2Cl)c1`, the Potency was 29.8 µM (active).

Turning to `OCCN1CCN(CC/C=C2/c3ccccc3Sc3ccc(C(F)(F)F)cc32)CC1`, the Potency is 29.8 µM (active).

Take `COc1ccc(CN2CCN(C(c3ccc(F)cc3)c3ccc(F)cc3)CC2)c(OC)c1OC`: the Potency was 26.6 µM (active).

On to `NC(=NCCCCCCN=C(N)/N=C(\N)Nc1ccc(Cl)cc1)/N=C(\N)Nc1ccc(Cl)cc1`, for which the Potency was 54 µM (active) [middle of 4 runs].

On to `Nc1ccc2cc(S(=O)(=O)O)cc(O)c2c1N=Nc1ccccc1C(F)(F)F`, for which the “viability change, negative = cytotoxic” value was -26%.

Regarding `Cc1onc(-c2ccccc2Cl)c1C(=O)N[C@@H]1C(=O)N2[C@@H]1SC(C)(C)[C@@H]2C(=O)O`, the “viability change, negative = cytotoxic” value is 26% [at 42.5 µM].

As to `CS(=O)(=O)CCNCc1ccc(-c2ccc3ncnc(Nc4ccc(OCc5cccc(F)c5)c(Cl)c4)c3c2)o1`, the Potency was 33.5 µM (active).

Consider `CCCCCCCCCCCCc1ccc(O)cc1`, for which the Potency is 48.6 µM (active).

A further test in a line: qHTS assay to identify small molecule antagonists of the estrogen related receptor signaling pathway with the pleiotropic PPARgamma coactivator (PGC) from Tox21 10K library (AID 1224841; call rule not given here; note: actives are mostly falling curves and most rising ones were filed inactive; nearly all actives have a fitted effect of over 50% in size; note: potency is the fitted concentration of half-maximal effect). As to conditions: PGC/ERR reporter cell line, ONE-Glo luciferase, 18 h; series mostly up to 92.4 µM; activity, negative = inhibition: at the top concentration. The procedure, abridged:
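In the PGC/ERR line, DMSO solutions of test chemicals are pin-delivered to 2,000 cells/well six hours after dispensing. Following eighteen hours' incubation, One-Glo reagent is added and luminescence recorded.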
Take `C[n+]1ccn(Cc2ccccc2)c1`: the “activity, negative = inhibition” value is -21.8%.

On to `CC(C)n1nc(-c2cc3cc(O)ccc3[nH]2)c2c(N)ncnc21`, for which the Potency was 0.211 µM (active).

As to `Oc1ccc(Cl)cc1Sc1cc(Cl)ccc1O`, the Potency was 13.7 µM (active) and 10.6 µM (active).

For `CCCCN1C(=O)[C@@H]([C@H](O)C2CCCCC2)NC(=O)C12CCN(Cc1ccc(Oc3ccc(C(=O)O)cc3)cc1)CC2`, the “activity, negative = inhibition” value is -14.5%.

Consider `Cc1[nH]cnc1C[C@H]1CCc2c(C)c3ccccc3n2C1=O`, for which the Potency was 23.7 µM (active).

In the case of `CCCC(=O)OC[C@@H](OC(=O)CCC)[C@@H](OC(=O)CCC)[C@H](Cn1c2nc(=O)[nH]c(=O)c-2nc2cc(C)c(C)cc21)OC(=O)CCC`, the Potency was 23.7 µM (active).

With `Cc1cc(=O)oc2cc(N(C)C)ccc12`, the “activity, negative = inhibition” value was 32.9%.

In the case of `Clc1ccccc1C(c1ccccc1)(c1ccccc1)n1ccnc1`, the Potency is 5.45 µM (active) and 9.44 µM (active).

`OCCN1CCN(CC/C=C2/c3ccccc3Sc3ccc(C(F)(F)F)cc32)CC1`: the Potency was 29.8 µM (active).

For the compound `CC[C@@]1(O)C(=O)OCc2c1cc1n(c2=O)Cc2cc3c(CN(C)C)c(O)ccc3nc2-1`, the Potency is 16.8 µM (active).

`COc1ccc(CN2CCN(C(c3ccc(F)cc3)c3ccc(F)cc3)CC2)c(OC)c1OC`: the Potency is 11.9 µM (active).

On to `OCCN(CCO)c1nc(N2CCCCC2)c2nc(N(CCO)CCO)nc(N3CCCCC3)c2n1`, for which the Potency was 21.1 µM (active).

As to `CN1CCC(Nc2ncc3ncnc(Nc4ccc(F)c(Cl)c4)c3n2)CC1`, the “activity, negative = inhibition” value was 100% [at 42.5 µM].

On to `ON=C1CCCC1`, for which the Potency is 63.3 µM (active).

As for `C[C@@H](NCCCc1cccc(C(F)(F)F)c1)c1cccc2ccccc12`, the “activity, negative = inhibition” value is -19% [at 42.5 µM].

On to `CCN(CCC#N)c1ccc(N=Nc2c(Cl)cc([N+](=O)[O-])cc2Cl)cc1`, for which the “activity, negative = inhibition” value was 2.38%.

As to `CCCCCCCCCCCCc1ccc(O)cc1`, the Potency is 54.5 µM (active).

A short description of a further test: qHTS assay to identify small molecule agonists of the estrogen related receptor signaling pathway with the pleiotropic PPARgamma coactivator (PGC) from Tox21 10K library (AID 1224842). Note: nearly all actives have a fitted effect of over 15% in size. As to conditions: PGC/ERR reporter cell line, luciferase ONE-Glo, 18 h; series mostly up to 92.4 µM; activation: at the top concentration. The procedure, abridged:
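Luminescence from One-Glo (30 min, room temperature) measured after PGC/ERR cells had 18 h at 37 C with pinned compound (23 nL in DMSO). Cells had been seeded at 2,000 per well and pre-incubated 6 h.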
With `C[n+]1ccn(Cc2ccccc2)c1`, the “activation” value is -9.09%.

As for `CC(C)n1nc(-c2cc3cc(O)ccc3[nH]2)c2c(N)ncnc21`, the “activation” value is -5.97% [at 42.5 µM].

For the compound `CCCCCCCCCCCCCCCC[N+](C)(C)CCN(Cc1ccc(OC)cc1)c1ncccn1`, the “activation” value was -13.3% [at 42.5 µM].

Take `CNc1ccc(O)cc1`: the “activation” value was -34.7%.

For `Oc1ccc(Cl)cc1Sc1cc(Cl)ccc1O`, the Potency result was “inactive”.

Take `CCCCN1C(=O)[C@@H]([C@H](O)C2CCCCC2)NC(=O)C12CCN(Cc1ccc(Oc3ccc(C(=O)O)cc3)cc1)CC2`: the “activation” value is -5.04%.

Turning to `Cc1[nH]cnc1C[C@H]1CCc2c(C)c3ccccc3n2C1=O`, the “activation” value is -27.5%.

Consider `COc1cc(-c2nc(NC(=O)c3cc4cc(C)cc(C)c4n3CC(=O)O)sc2CCC2CCCCC2)c(OC)cc1Cl`, for which the “activation” value was -7.79%.

Take `CCCC(=O)OC[C@@H](OC(=O)CCC)[C@@H](OC(=O)CCC)[C@H](Cn1c2nc(=O)[nH]c(=O)c-2nc2cc(C)c(C)cc21)OC(=O)CCC`: the “activation” value is -17.2% [at 42.5 µM].

Regarding `Cc1cc(=O)oc2cc(N(C)C)ccc12`, the “activation” value was 10.1%.

As for `CCOC(=O)c1nc(C(Cl)(Cl)Cl)n(-c2ccc(Cl)cc2Cl)n1`, the “activation” value was -26.5%.

As to `CCCCc1oc2ccc(NS(C)(=O)=O)cc2c1C(=O)c1ccc(OCCCN(CCCC)CCCC)cc1`, the “activation” value is -35.3% [at 42.5 µM].

`Clc1ccccc1C(c1ccccc1)(c1ccccc1)n1ccnc1`: the Potency entry was “inactive”.

In the case of `OCCN1CCN(CC/C=C2/c3ccccc3Sc3ccc(C(F)(F)F)cc32)CC1`, the “activation” value was -18.4% [at 42.5 µM].

Turning to `CC[C@@]1(O)C(=O)OCc2c1cc1n(c2=O)Cc2cc3c(CN(C)C)c(O)ccc3nc2-1`, the “activation” value was -15.1% [at 42.5 µM].

On to `COc1ccc(CN2CCN(C(c3ccc(F)cc3)c3ccc(F)cc3)CC2)c(OC)c1OC`, for which the “activation” value is -27.7% [at 42.5 µM].

Regarding `Nc1ccccc1O`, the “activation” value is 7.19%.

In the case of `OCCN(CCO)c1nc(N2CCCCC2)c2nc(N(CCO)CCO)nc(N3CCCCC3)c2n1`, the “activation” value was -20.2% [at 42.5 µM].

Regarding `CC(C)(C)C1CCC(CC2=C(O)c3ccccc3C(=O)C2=O)CC1` (stereo not given), the “activation” value was -13.8% [at 42.5 µM].

For `ON=C1CCCC1`, the “activation” value is -20.9%.

Regarding `C[C@@H](NCCCc1cccc(C(F)(F)F)c1)c1cccc2ccccc12`, the “activation” value was -5.15% [at 42.5 µM].

For `Nc1ccc2cc(S(=O)(=O)O)cc(O)c2c1N=Nc1ccccc1C(F)(F)F`, the “activation” value was -9.49%.

`CS(=O)(=O)CCNCc1ccc(-c2ccc3ncnc(Nc4ccc(OCc5cccc(F)c5)c(Cl)c4)c3c2)o1`: the “activation” value is -12.9% [at 42.5 µM].

As to `CCN(CCC#N)c1ccc(N=Nc2c(Cl)cc([N+](=O)[O-])cc2Cl)cc1`, the “activation” value was 0.775%.

In the case of `CCCCCCCCCCCCc1ccc(O)cc1`, the “activation” value is -34.6%.

On to `O=C(Oc1cccc2cccnc12)c1ccccc1`, for which the “activation” value is -16.1% [at 42.5 µM].
